From ChEMBL document CHEMBL4513216, “Probing the Open Global Health Chemical Diversity Library for Multistage-Active Starting Points for Next-Generation Antimalarials” (ACS Infect Dis, 2020) come the findings set out here.

Hit rate of the full screen: of about 69,000 compounds, about 8,600 (12%) showed an effect of 50% or more. Shown is part of a subset that was picked to be rich in strong results.

In this assay the test system is Plasmodium berghei. Nature of the assay: Screen against P. berghei liver stage (PbLuc), transformed with Luciferase, at 10uM. It counts as functional, HepG2. The following applies: tested at 10 uM.
For `CN(C)S(=O)(=O)N1CCOCC1CC(=O)NCCOc1ccccc1` (centres undefined), the INHIBITION was 23.5%. Turning to `Cc1csc(C2CCCCN2C(=O)c2cc(Cl)c[nH]2)n1` (centres undefined), the INHIBITION is -19.4%. Turning to `CCc1ncc2c(n1)CN(Cc1nc3c(F)cccc3[nH]1)CC2`, the INHIBITION was determined as 52.8%. To `O=C1NC2(CCNCC2)CC1c1ccccc1` (centres undefined) belongs 49.7%; to `Cc1ncsc1-c1nnc(C2CCN(Cc3ccccc3)CC2)o1`, 27.8%. To `O=C1NCCN1CCNc1cc(-c2ccccc2)nc2ccnn12` belongs -39.2%; to `O=C(NC1CCC1)[C@H]1C[C@H]2CN(C(=O)Nc3ccc(F)cc3)C[C@@H]1O2`, 1.9%; to `CCN(Cc1ccc(C)o1)C(=O)C(C)n1ccnc1C(C)C` (centres undefined), 13%. `c1ccc(CN2CCCC(CNc3ncnc4c3CCNCC4)C2)cc1` (centres undefined): the INHIBITION is listed as 45%. For the molecule `CC(=O)Nc1ccc(CNC(C)c2c(C)nn(C)c2C)cc1` (centres undefined), the INHIBITION came out at -42.1%. To `Cc1ccc(N2CCCN(C(=O)CC3CCCO3)CC2)nn1` (centres undefined) belongs 35.3%. Under `O=c1oc2ccccc2n1CCCN1CCCC1c1ccc(O)cc1` (centres undefined) stands 6.61%; under `CN1CCN(CCO)C(=O)C12CCN(Cc1ccsc1)CC2`, 18.2%; under `CCN(CC)C(=O)CNC(=O)N1CCC(c2ccc(OC)cc2)C1` (centres undefined), 21.7%. As for `O=C(c1sccc1-n1cnnn1)N1CCCCC1`, the INHIBITION stood at 17.4%. With `Cc1cn[nH]c1C1COCCN1Cc1ccsc1` (centres undefined), the INHIBITION was 25.15%. To `CN(C)Cc1cnc(C2CCN(C(=O)c3cccc(F)c3)C2)[nH]1` (centres undefined) belongs 41.7%; to `CC1CN(CC(=O)N2CCCC2)CCN1c1ccc2nncn2n1` (centres undefined), 7.67%. On to `COC[C@@H]1CCC[C@@]12CN(C(=O)N1CCCC1)CCO2`, for which the INHIBITION amounted to 52.1%.

With `COCCN1C(=O)CC[C@@H]2[C@@H]1CCN2S(=O)(=O)C1CC1`, the INHIBITION was found to be 43.9%.

As for `O=C1CC(c2cccc(Cl)c2)c2snc(C(=O)O)c2N1` (centres undefined), the INHIBITION stood at 55.7%. To `OCC1CCCN1c1cc(NCCc2ccsc2)ncn1` (centres undefined) belongs 66.3%. To `CC1CN(C)CCN1C(=O)c1ccn(-c2cccc(F)c2)n1` (centres undefined) belongs 51.1%; to `Cc1cccnc1C(=O)N1CCCC(Cc2cncc3ccccc23)C1` (centres undefined), -63.5%.

For `CN(c1ncc(C(=O)Nc2ccccc2)c(N)n1)C1CCCCC1`, the INHIBITION is reported as 47.2%. In the case of `CNC(=O)CN(C)C(=O)c1cc(Cl)c(I)cc1OC`, the INHIBITION was found to be 45.2%. For the molecule `NC(=O)N1CCC2(CCN(C(=O)c3cccnc3)CC2)C1`, the INHIBITION is given as 86.5%. Turning to `Cc1ccncc1C(=O)N1C[C@@H]2CN(c3ncccn3)C[C@]2(C(=O)O)C1`, the INHIBITION is given as 7.65%.

As for `O=C1COc2ccc(Cl)cc2CN1CC1CC1`, the INHIBITION is -8.66%. Under `Clc1cc(Cl)cc(OCCN2CCC(n3cncn3)CC2)c1` stands 62.4%; under `O=C(Cc1cccc(F)c1)N1C[C@H]2CN(Cc3ccccn3)C[C@H]2C1`, 9.97%. Under `CCCS(=O)(=O)NCC(C)c1ccc(F)c(F)c1` (centres undefined) stands 10%.

On to `Cc1cc(C)n(C2CN(CC(=O)N(C)Cc3ccc(C)o3)C2)n1`, for which the INHIBITION came out at 71.9%. Under `Cn1ncc2c(=O)[nH]c(CN3CCCC3Cc3ccccc3)nc21` (centres undefined) stands 24%; under `CCC[C@H]1CN(S(C)(=O)=O)C[C@@H]1NC(=O)c1ccc(COC)cc1`, 23.9%. With `Cc1ccc(S(=O)(=O)NC(C)C#N)cc1Br` (centres undefined), the INHIBITION is 4.95%. Under `Cc1nc(NCc2scnc2-c2ccccc2)cc(C2CCNCC2)n1` stands 24.3%; under `O=C(CCc1nc2cc(Br)cnc2[nH]1)NCCCn1ccnc1`, -7.28%. To `O=C(c1ccsc1)N1CCO[C@@H]2CN(Cc3ccco3)CC[C@@H]2C1` belongs 44.8%; to `COc1ccc(C(=O)NCCN2CCC(c3cccs3)CC2)cc1OC`, 17.1%; to `COc1ccccc1CN(CC1CCCO1)C(=O)c1cc(C)n[nH]1` (centres undefined), -11.3%. To `Cc1cc(NC(=O)N2CCN(C)CC2C)n(CCC#N)n1` (centres undefined) belongs 53.4%; to `COCCO[C@H]1CCN(C(=O)NC2CC2)[C@H]1Cc1cnn(C)c1`, 62.8%; to `Cc1ccc(CN2CCC3(CC2)CN(c2ccccc2)C(=O)CO3)o1`, 68.4%.

For the molecule `CC(C)(N)C(=O)N1CCCC1c1cncc(Oc2ccccc2)n1` (centres undefined), the INHIBITION is 26.3%.

With `CCOc1ccc(Cl)c(C(=O)NCc2ccc(C(=O)NC)cc2)n1`, the INHIBITION is recorded as 14.7%. Under `CCN(CC)C(CNCc1ccc(O)cc1)c1ccco1` (centres undefined) stands 77.8%; under `CC(C(=O)N1CCOCC1)n1cncn1` (centres undefined), -18.8%; under `CCOCCCn1c(NC(=O)c2cc(C)on2)nc2ccccc21`, 64.9%. Under `CCC1CCCN(C(=O)Cc2csc(-c3ncccn3)n2)C1` (centres undefined) stands 14.7%; under `Cn1cnnc1C1CCCN1C(=O)Nc1cccc(OC(F)F)c1` (centres undefined), 30.7%. Take `COCC(=O)N1CCCC(Cc2cnc(-c3c(C)n[nH]c3C)cn2)C1` (centres undefined): the INHIBITION is given as -29.8%. On to `Cc1cnn(C2CN(CC(O)c3ccc4c(c3)OCCO4)C2)c1` (centres undefined), for which the INHIBITION is 23.2%.

For the molecule `CCN(CC(=O)NC(C)(C)C)Cc1cccc2c1OCCO2`, the INHIBITION was 23.3%. With `CCOCC(=O)N1CSCC1C(=O)N(C)Cc1ccco1` (centres undefined), the INHIBITION is reported as 17.5%. Under `c1ccc(-c2cc(CNCCCC3CCOC3)c3nnnn3c2)cc1` (centres undefined) stands 74.9%; under `CCCc1cc(C(=O)N2C[C@H]3CC=C(C)C[C@H]3C2)ccn1`, 6.66%; under `FC(F)(F)c1ccnc(N2CCCCCC2)c1`, -6.52%. As for `CC(c1ccco1)N(C(=O)c1cccc(C#N)c1)C1CC1` (centres undefined), the INHIBITION is -11%.
